# Among all 3,000 compounds or so, about 45 (2%) showed an effect of 50% or more. The sample holds strong results, similar compounds and a random draw of the others, so the mix is not that of the screen.
# Test system: MOLM1 and UCSD/AML1 (averaged)
# Assay: cell viability relative to DMSO control (POC); higher = less growth inhibition
# Conditions: 1 µM; 72 h
# Method: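 Primary viability screen in the 3q26 EVI1-high AML cell lines MOLM1 and UCSD/AML1, compounds at 1 uM for 72 h. ATP CellTiter-Glo read-out given as percent viable over DMSO control (POC), averaged over duplicates. This mapping covers the TimTec NDL-3000 natural derivative library, whose compounds are identified by TimTec catalogue codes (ST...).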
row,Compound,cell viability [%]
1,O.O.OCC1CCCN2CCCCC12.[Cl][Cu][Cl] (stereo not given),110
2,CN1C(=O)C(=Cc2ccc3c(c2)OCO3)C(=O)N(C)C1=O,111
3,CCOC(=O)C1=C(N)Oc2c(c(=O)oc3ccccc23)C1c1ccc(Cl)cc1Cl (stereo not given),104
4,OCC1N2CCC(CC2)C1(O)O (stereo not given),32.3
5,CCOC(=O)C1=C(N)Oc2c(c(=O)oc3ccccc23)C1c1ccc(Cl)c(Cl)c1 (stereo not given),37.7
6,CCOC(=O)C1=C(N)Oc2c(c(=O)oc3ccccc23)C1c1ccc(Br)cc1 (stereo not given),93
7,CC(=O)OC1CCC2(C)C3CCC4(C)C(CC[C@]4(OC(C)=O)C(C)OC(C)=O)C3CC[C@H]2C1 (stereo not given in full),109
8,CCOC(=O)C1=C(N)Oc2c(c(=O)oc3ccccc23)C1c1cccc(Br)c1 (stereo not given),103
9,COCCOC(=O)c1c(C)n(Cc2ccccc2Cl)c2ccc(O)cc12,106
10,Cc1ccc(C(c2c(O)c3ccccc3oc2=O)c2c(O)c3ccccc3oc2=O)cc1,102
